Test results from ChEMBL document CHEMBL3988442, “University of Dundee, Small-Polar-MMV Screening Library” (2021).
Hit rate of the full screen: of about 48,000 compounds, about 13,000 (27%) showed an effect of 50% or more. The list shows a part of the results.

Test system: Wolbachia pipientis
Experiment: Anti-Wolbachia Cell-Based Screen
Assay type: functional
Design: scale not given: in the data most compounds retested in dose-response had high values
Details: 5 µM

Going from Cc1nc(C(C)(C)NC(=O)Nc2ccc(C#N)cc2)no1 to COCCn1ccc(NC(=O)Nc2cccc(C#N)c2)n1, the “Percent Effect” value rises from 2.937% to 15.59%.

First: CCCN(C(=O)c1cc2c([nH]c1=O)CCCC2=O)C1CCCCC1
Second: O=C(Nc1nc2c(s1)CCC2)NC1CCCC1
The “Percent Effect” value of the first is lower: -3.902% for the first, 91.02% for the second.

Going from NS(=O)(=O)c1cnn(-c2ccc(NC(=O)CC3CCCC3)cn2)c1 to CN(c1cccnc1N1CCCC1)S(=O)(=O)c1cccnc1, the “Percent Effect” value falls from 31.03% to -4.578%.

Compared with COC(=O)c1cccc(NC(=O)CCn2nc(-c3cccs3)oc2=O)c1, CC(=O)c1cccc(NC(=O)CCn2nc(-c3cccs3)oc2=O)c1 is higher in “Percent Effect” value: -4.824% for the first, 94.26% for the second.

Going from CC(=O)c1cccc(NC(=O)Cn2cnc(-c3cccs3)cc2=O)c1 to CC(=O)c1cccc(NC(=O)Cn2nc(-c3cccs3)oc2=O)c1, the “Percent Effect” value rises from 8.004% to 114.8%.

Compared with O=C(CCn1nc(-c2cccs2)oc1=O)Nc1cccc(F)c1, N#Cc1cccc(NC(=O)CCn2nc(-c3cccs3)oc2=O)c1 is higher in “Percent Effect” value: 101.8% for the first, 113.1% for the second.

Going from O=C(CCNC(=O)c1ccoc1)Nc1cccc(F)c1 to CNC(=O)c1cccc(NC(=O)Cn2nc(-c3cccs3)oc2=O)c1, the “Percent Effect” value falls from 8.68% to -3.203%.

First: CC(=O)c1cccc(NC(=O)COc2c(C)n(C)ccc2=O)c1
Second: CC(C)N(CC(=O)Nc1cccc(C#N)c1)C1CC1
The “Percent Effect” value of the first is higher: 5.404% for the first, -12.82% for the second.

Going from O=c1oc(-c2cccs2)nn1CC(O)c1ccc(F)cc1 (centres undefined) to O=S(=O)(NCCC(O)c1cccs1)c1ccccc1Cl (centres undefined), the “Percent Effect” value rises from -3.645% to 10.54%.

Going from CCn1ccnc1C1CCCN(c2nccc3ccccc23)C1 (centres undefined) to CCn1ccnc1CN1CCN(c2ncnc3ccsc23)CC1, the “Percent Effect” value rises from -22.2% to 18.95%.

Compared with CCCNC(=O)CN1CCN(c2nc(CC)ns2)CC1, Cc1nsc(NC(=O)NC2CCCN(C)C2)n1 (centres undefined) is lower in “Percent Effect” value: -2.637% for the first, -12.87% for the second.

Going from Cn1cc(CNCCOc2ccc(F)c(F)c2)c(-c2cccnc2)n1 to O=C(O)[C@@H]1CN(C(=O)c2ccc(F)c(F)c2)C[C@H]1c1cccc(F)c1, the “Percent Effect” value rises from 7.876% to 133.7%.

Going from Cc1nsc(NC(=O)NC2CCOCC2)n1 to Cl.O=C(Nc1nc2c(s1)CNCC2)NC1CCCC1, the “Percent Effect” value rises from 5.232% to 156.5%.

First: CCc1c(C)nc2n(c1=O)CC(C(=O)Nc1nc3c(s1)CCCC3)CS2 (centres undefined)
Second: Cl.O=C(Nc1nc2c(s1)CNCC2)C1CC1
The “Percent Effect” value of the first is lower: 1.424% for the first, 114.1% for the second.

First: Cc1nnc(NC(=O)NC(C)C(=O)NC2CCCC2)s1 (centres undefined)
Second: CC(NC(=O)Nc1nncs1)C(=O)NC1CCCC1 (centres undefined)
The “Percent Effect” value of the first is lower: -0.7919% for the first, 12.84% for the second.

Going from O=C(Nc1nc2c(s1)CN(S(=O)(=O)C1CC1)CC2)c1c(F)cccc1F to O=C(O)[C@@H]1CN(C(=O)c2cc(C3CC3)n[nH]2)C[C@H]1c1cccc(F)c1, the “Percent Effect” value rises from -9.469% to -7.697%.

First: CN(Cc1nnc(-c2cccs2)o1)Cc1nc2c(s1)CCCC2
Second: CN(Cc1nnc(C2CC2)n1C)C1CCN(CCc2cccs2)C1 (centres undefined)
The “Percent Effect” value of the first is lower: -3.278% for the first, 1.002% for the second.

Going from O=C1CC(c2ccccc2)c2c(n3ccsc3nc2=O)N1 (centres undefined) to O=C(O)[C@@H]1CN(C(=O)c2ccc3[nH]nnc3c2)C[C@H]1c1ccccc1, the “Percent Effect” value rises from 12.02% to 101.1%.

Going from Cc1oc(C(C)C)cc1C(=O)N1CCN(c2cnn(C)c(=O)c2)CC1 to CCn1c(C)nnc1CN(C)C1CCN(Cc2nccn2C)C1 (centres undefined), the “Percent Effect” value rises from -13.93% to -10.2%.

First: N#Cc1ccccc1C(=O)N1C[C@H]2CC[C@@H]1CN(c1ncccn1)C2
Second: O=C(O)[C@@H]1CN(C(=O)c2ccc3nccnc3c2)C[C@H]1c1ccncc1
The “Percent Effect” value of the first is lower: -29.72% for the first, -8.549% for the second.

Compared with CN(Cc1nnc(C2CC2)n1C)C1CCN(CCc2ccncc2)C1 (centres undefined), CN(Cc1nnc(C2CC2)n1C)C1CCN(Cc2ccncc2)C1 (centres undefined) is higher in “Percent Effect” value: -12.03% for the first, 97.4% for the second.

Compared with Cc1cnc(CN2CCC(N(C)Cc3nnc(C4CC4)n3C)C2)cn1 (centres undefined), Cc1nc(CN2CCC(N(C)Cc3nnc(C4CC4)n3C)C2)cs1 (centres undefined) is higher in “Percent Effect” value: -1.467% for the first, 109.7% for the second.

Going from CCc1cnc(CN(C)C2CCN(Cc3nnc(C4CC4)n3C)C2)o1 (centres undefined) to CN(Cc1nnc(C2CC2)n1C)C1CCN(Cc2nccn2C)C1 (centres undefined), the “Percent Effect” value rises from 100.6% to 117.3%.

First: CN(Cc1nnc(C2CC2)n1C)C1CCN(Cc2ccccc2)C1 (centres undefined)
Second: CN(Cc1nnc(C2CC2)n1C)C1CCN(CCc2ccccc2)C1 (centres undefined)
The “Percent Effect” value of the first is lower: -8.297% for the first, -2.973% for the second.

Compared with Cc1cccc(CN2CCC(N(C)Cc3nnc(C4CC4)n3C)C2)c1 (centres undefined), CN(Cc1nnc(C2CC2)n1C)C1CCN(Cc2ccc(F)cc2)C1 (centres undefined) is lower in “Percent Effect” value: 125.1% for the first, 5.91% for the second.

Compared with CCc1cnc(CN(C)C2CCN(CCc3cccs3)C2)o1 (centres undefined), CN(Cc1nnc(C2CC2)n1C)C1CCN(Cc2ccccc2F)C1 (centres undefined) is lower in “Percent Effect” value: 3.074% for the first, 2.374% for the second.

Going from CCC(=O)NCC(=O)NCc1cc(Br)ccc1OC(F)F to COC(=O)CNC(=O)C12CCC(=O)N1c1cc(Cl)ccc1S2 (centres undefined), the “Percent Effect” value falls from 6.284% to -3.577%.

First: Cc1ccc(N2CCC(NCc3cnc(C4CCC4)s3)CC2)nc1
Second: Cc1ccc(C(=O)N2C[C@@H](C(=O)O)[C@H](c3ccncc3)C2)cc1F
The “Percent Effect” value of the first is higher: 10.22% for the first, 1.77% for the second.

Going from CCOC(=O)C1CN(S(C)(=O)=O)Cc2ncn(CC)c21 (centres undefined) to COc1ccc(C(=O)N2C[C@@H](C(=O)O)[C@H](c3ccccc3)C2)c(C)c1, the “Percent Effect” value falls from 9.527% to -5.118%.

Going from Cc1ccccc1[C@@H]1CN(C(=O)c2ccc3[nH]nnc3c2)C[C@H]1C(=O)O to O=C(O)[C@@H]1CN(C(=O)c2ccc3[nH]nnc3c2)C[C@H]1c1cccc(F)c1, the “Percent Effect” value falls from 1.706% to 0.7419%.

Going from COc1ccc(C(=O)N2C[C@@H](C(=O)O)[C@H](c3cccc(F)c3)C2)c(O)c1 to O=C(O)[C@@H]1CN(C(=O)c2ccc(O)cc2)C[C@H]1c1cccc(F)c1, the “Percent Effect” value rises from -6.268% to 133.5%.

Compared with O=C(O)[C@@H]1CN(C(=O)c2ccc(Cl)cc2)C[C@H]1c1cccc(F)c1, Cc1ccc(F)c(C(=O)N2C[C@@H](C(=O)O)[C@H](c3ccncc3)C2)c1Cl is lower in “Percent Effect” value: 111.8% for the first, -4.386% for the second.
